Test [1] can be described thus: qHTS assay for small molecule agonists of the antioxidant response element (ARE) signaling pathway measured by Nrf2-dependant transcriptional activity (AID 720636; active = well fitted curve in the direction sought with a large enough effect in the repeat runs; an effect the other way counts as inactive or inconclusive;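 note: HepG2 cells with an ARE-driven luciferase reporter; % of control where 0% means no effect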). Put shortly: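 HepG2 ARE-luc reporter line, 1% dialyzed FBS; 6 hr attachment at 37 C, compound pinned in, 16 hr at 37 C/5% CO2; ONE-Glo, 30 min RT, luminescence read.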
Background: qHTS replaces the single test concentration by a dilution series.

Test [2] is described as follows: qHTS assay for small molecule antagonists of the retinoid-related orphan receptor gamma (ROR-gamma) signaling pathway - cell viability counter screen (AID 720652; active = well fitted curve in the direction sought with a large enough effect in the repeat runs; an effect the other way counts as inactive or inconclusive;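 note: compound exposure lasted 16 hr before ATP read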; note: potency is the fitted concentration of half-maximal effect). In short, it runs like this: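 Steps: seed CHO cells bearing TET-inducible ROR and ROR response element-luciferase; rest 5 hr at 37 C; add compound, then doxycycline; incubate 16 hr; add CellTiter-Glo and read luminescence as ATP-based viability.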

Test [3] can be described thus: qHTS assay for small molecule agonists of the antioxidant response element (ARE) signaling pathway measured by Nrf2-dependant transcriptional activity - cell viability counter screen (AID 720653; active = well fitted curve in the direction sought with a large enough effect in the repeat runs; an effect the other way counts as inactive or inconclusive; note: potency is the fitted concentration of half-maximal effect; for max response: % is set by controls: 0 for no effect and ±100 for the full control effect). To be noted: ARE-bla HepG2 viability, CellTiter-Glo ATP luminescence, 16 h; max response: stronger effect = lower value. In short, it runs like this: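 ARE-bla HepG2 cells (2,000/well) rested 5 hrs at 37C/5% CO2, then exposed to compounds in DMSO for 16 hrs. Viability was read in the same wells as intracellular ATP by luminescence, 30 min at room temperature after reagent addition.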

Test [4] is described as follows: qHTS Assay for Identifying Gametocytocidal Compounds (AID 743244).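 For max response: % is set by controls: 0 for no effect and ±100 for the full control effect; actives lower the fluorescent signal which means gametocytes are killed.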 Note: potency is the fitted concentration of half-maximal effect. To be noted: P. falciparum 3D7 stage III-V gametocytes, alamarBlue, 72 h; max response: stronger effect = lower value. Put shortly:
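Late gametocytes (III–V), P. falciparum 3D7; 72 h drug, then 24 h alamarBlue; resazurin reduction read by fluorescence.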

A short description of test [5]: qHTS assay for cell viability of HEK293 cells (AID 743288). For max response: % is set by controls: 0 for no effect and ±100 for the full control effect. Note: nearly all actives have a fitted effect of over 50% in size. Note: potency is the fitted concentration of half-maximal effect. The conditions noted are these: ATP luminescence (CellTiter-Glo), 18 h; max response: stronger effect = lower value. Put shortly: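 ATP luminescence (CellTiter-Glo) reports metabolically competent cell number after parental HEK293 cells, 2,000/well, were treated with DMSO-dissolved compounds for 18 h at 37 C; reagent incubation 30 min, room temperature.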

A short description of test [6]: qHTS assay for cell viability of the p53RE-bla HCT-116 cell line (AID 743292). Note: nearly all actives have a fitted effect of over 55% in size. Note: potency is the fitted concentration of half-maximal effect. In short, it runs like this:
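Luminescent ATP quantitation (CellTiter-Glo) served as the viability read-out; reagent was added after 16 h compound exposure at 37 C and read after 30 min at room temperature. Cells: p53RE-bla HCT-116, 4,000 per well.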

Test [7] in a line: qHTS for Activators of Parkin Expression: LOPAC Validation Assay (FLuc Reporter) (AID 720573;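 note: 0% = DMSO and 100% = positive control compounds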). Put shortly:
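FLuc luminescence read-out from a neuronal line expressing a Parkin-promoter-driven coincidence reporter. Cells treated 24 h at 37 C, 5% CO2 with compounds at 7 concentrations; signal increase normalized to DMSO and positive control.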

Test [8] concerns the target T1, Hexokinase-4 (Homo sapiens) + Glucokinase regulatory protein (Homo sapiens) (UniProt P35557+Q14397). As to the kind of experiment: qHTS assay for inhibitors of recombinant human GCK-GKRP interaction: Diaphorase-coupled assay (AID 743205). In short, it runs like this: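 Resorufin fluorescence (525/590 nm), read each minute over 30 min, reports GCK activity coupled via G6PDH and diaphorase. Reaction: 10 nM GST-GCK, 10 nM FLAG-GKRP, 5 mM glucose, 0.4 mM ATP, 0.15 mM NADP+, 0.1 mM resazurin.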

In test [9] the target is T1, Hexokinase-4 (Homo sapiens) + Glucokinase regulatory protein (Homo sapiens). The test can be described thus: qHTS assay for inhibitors of recombinant human GCK-GKRP interaction: ADP-Glo assay (AID 743206).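 Note: plate controls were DMSO plus enzyme for no effect and no enzyme for full effect.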 Put shortly: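 Pin-transferred compounds meet a 15 nM GST-GCK/15 nM FLAG-GKRP/2 uM S6P mix (dispense concentrations). ATP is then added to 0.4 mM final with 5 mM glucose, and the reaction runs 60 min at room temperature. ADP is quantified luminescently.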

Test [10] has the same target. The test can be described thus: qHTS assay for inhibitors of recombinant human GCK-GKRP interaction: HTRF assay (AID 743207).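 Note: 0% = DMSO with GCK present and -100% = DMSO wells lacking GCK.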 Put shortly: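 HTRF read-out (ex 320 nm; 615/665 nm emission) after 60 min RT equilibration of 5 nM GST-GCK, 5 nM FLAG-GKRP, 2 uM S6P, compound and anti-FLAG/anti-GST detection antibodies; signal normalized between DMSO wells with and without GCK.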

Molecules are shown by their SMILES. “And” between values parts separate entries of the source, which are not always exact repeats. Equal values may be shown once. Values without a mark were called inactive. Results filed as inconclusive are left out. The source made the active and inactive calls. Unless noted, calls come from the whole dose curve; as a rule, active = well fitted curve in the direction sought with a large enough effect; inconclusive = small, poorly fitted or top-dose-only effect, or another doubt; inactive = no such curve, though single readings can be large; an effect the other way counts as inactive or inconclusive.

T1 sequence (P35557 whole entry, looked up): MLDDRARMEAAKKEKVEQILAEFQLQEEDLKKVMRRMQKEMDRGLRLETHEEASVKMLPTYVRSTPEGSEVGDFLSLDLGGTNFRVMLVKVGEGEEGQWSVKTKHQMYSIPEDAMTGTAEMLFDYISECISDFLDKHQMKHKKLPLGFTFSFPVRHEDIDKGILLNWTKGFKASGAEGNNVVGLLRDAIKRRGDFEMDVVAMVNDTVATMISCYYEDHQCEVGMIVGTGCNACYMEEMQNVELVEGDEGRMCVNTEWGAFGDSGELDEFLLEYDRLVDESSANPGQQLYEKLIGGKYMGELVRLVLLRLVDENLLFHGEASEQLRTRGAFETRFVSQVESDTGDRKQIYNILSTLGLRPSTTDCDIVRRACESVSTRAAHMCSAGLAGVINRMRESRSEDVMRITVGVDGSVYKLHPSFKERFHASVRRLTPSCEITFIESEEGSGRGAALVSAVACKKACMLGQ
T1 sequence (Q14397 whole entry, looked up): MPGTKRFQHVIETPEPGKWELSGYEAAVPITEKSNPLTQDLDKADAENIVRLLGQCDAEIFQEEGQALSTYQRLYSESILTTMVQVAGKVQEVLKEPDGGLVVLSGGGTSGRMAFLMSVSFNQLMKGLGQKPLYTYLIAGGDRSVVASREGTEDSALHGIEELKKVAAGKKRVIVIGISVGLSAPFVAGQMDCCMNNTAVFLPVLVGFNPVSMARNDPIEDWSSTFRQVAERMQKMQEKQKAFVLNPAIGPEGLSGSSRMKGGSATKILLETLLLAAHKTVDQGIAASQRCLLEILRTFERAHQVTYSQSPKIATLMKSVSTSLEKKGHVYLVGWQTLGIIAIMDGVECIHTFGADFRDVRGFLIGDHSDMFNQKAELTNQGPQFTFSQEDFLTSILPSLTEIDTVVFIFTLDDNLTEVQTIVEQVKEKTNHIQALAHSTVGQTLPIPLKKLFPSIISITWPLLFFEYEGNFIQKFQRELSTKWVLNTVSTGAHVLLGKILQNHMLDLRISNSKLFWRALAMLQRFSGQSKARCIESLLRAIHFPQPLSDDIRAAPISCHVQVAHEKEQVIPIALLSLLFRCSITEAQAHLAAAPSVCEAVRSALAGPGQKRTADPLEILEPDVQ

With `C[C@H]1CC[C@@H]2[C@@H](C)[C@H]3[C@H](C[C@H]4[C@@H]5CC=C6CC(O[C@@H]7O[C@H](CO)[C@H](O)[C@H](O[C@@H]8O[C@H](CO)[C@@H](O)[C@H](O)[C@H]8O)[C@H]7O[C@H]7O[C@@H](C)[C@H](O)[C@@H](O)[C@H]7O)CC[C@]6(C)[C@H]5CC[C@]34C)N2C1` (some centres not stated), in [1], the Potency result is “inactive”. Besides, the Potency was 18.8 µM (active) in test [2], 44.7 µM (active) in test [3], 12.6 µM (active) in test [5] and 70.8 µM (active) in test [6]. Also, in test [4], the max response was -0.257%.
As to `N=C(N)c1ccc(CS(=O)(=O)F)cc1`, the compound was called inactive in test [7] and in test [9]. Also, the Potency result in test [8] was “inactive”. For the same compound, the max response in test [4] was 2.02%.
`NC(Cc1ccc(N(CCCl)CCCl)cc1)C(=O)O` (configuration not stated): the outcome in test [7] and in [9] was inactive. For the same compound, the Potency result in [8] is “inactive”. In addition, the max response in test [4] is 8.23%.
Regarding `O=C1CCO1`, the Potency result in test [1], in [2] and in test [6] was “inactive” in each case. For the same compound, the max response in [4] is 11.4%; in [5], 5.83%.
For the compound `O=c1[nH]c(=O)n(Cl)c(=O)n1Cl`, the Potency entry in test [1] and in test [6] was “inactive” throughout. Moreover, the max response in [4] is 6.71%; in [5], -3.48%.
Regarding `CNc1ccc2oc(C[C@H]3O[C@@]4(CC[C@H]3C)O[C@H]([C@H](C)C(=O)c3ccc[nH]3)[C@H](C)C[C@H]4C)nc2c1C(=O)O`, the result in test [7] and in test [9] was inactive. Moreover, the Potency entry in [8] is “inactive”. For the same compound, the Potency in test [4] was 2.35 µM (active).
Turning to `CC[C@H](C)[C@H]1O[C@]2(C=C[C@@H]1C)C[C@@H]1C[C@@H](C/C=C(\C)[C@@H](O[C@H]3C[C@H](OC)[C@@H](O[C@H]4C[C@H](OC)[C@@H](O)[C@H](C)O4)[C@H](C)O3)[C@@H](C)/C=C/C=C3\CO[C@@H]4[C@H](O)C(C)=C[C@@H](C(=O)O1)[C@]34O)O2`, the Potency result in [1] was “inactive”. For the same compound, in test [4], the max response is -7.27%.
As to `O=C1C[C@@H]2OCC=C3CN4CC[C@]56c7ccccc7N1[C@H]5[C@H]2[C@H]3C[C@H]46`, the Potency entry in test [1] and in test [6] was “inactive” each time. The max response is 1.95% in test [4] and -21.9% in [5].
For the compound `CCNC(C)Cc1cccc(C(F)(F)F)c1` (configuration not stated), the max response in test [4] is 22.8%.
Consider `C=CC[C@]1(O)CC[C@H]2[C@@H]3CCC4=CCCC[C@@H]4[C@H]3CC[C@@]21C`, for which the max response in test [4] was 15.3%.
For the compound `Oc1ccc2c3c1O[C@H]1[C@@H](O)CC[C@@]4(O)[C@@H](C2)N(CC2CCC2)CC[C@]314`, the max response in test [4] is 2.47%.
For `CC(C)(C)c1cc(O)ccc1O`, the Potency entry in [2] and in test [6] was “inactive” each time. Further, in [4], the Potency was 31.6 µM (active) and 3.55 µM (active). In addition, in test [5], the max response is -11% and 8.59% and 5.79%.
With `CC(C)(O)[C@@H]1[C@H]2OC(=O)[C@@H]1[C@]1(O)C[C@H]3O[C@]34C(=O)O[C@H]2[C@]14C`, the max response in [4] is -7.5% and 15.4%.
Take `Oc1ccc2c3c1O[C@H]1c4[nH]c5ccccc5c4C[C@@]4(O)C(C2)N(CC2CC2)CCC314` (some centres not stated): the Potency result in [8] is “inactive”.
On to `C=CCC1(C(C)CCC)C(=O)N=C(S)NC1=O` (configuration not stated), for which, in test [4], the max response was -3.05%.
Take `C=CCN1CC[C@]23c4c5ccc(O)c4O[C@H]2[C@@H](O)C=C[C@H]3[C@H]1C5`: the max response in [4] was 2.17%.
`O=C1CN=C(c2ccccc2)c2cc(Cl)ccc2N1CC1CC1`: the max response in test [4] is -0.952%.
Same read-out and setting: in the case of `Cc1ccccc1-n1c(CF)nc2ccc(N)cc2c1=O` it was -0.397%.
In the case of `O=C1C=C2C=C[C@@H]3C[C@@]2(O1)[C@H]1CCCCN31`, the Potency in test [4] is 7.08 µM (active).
For the compound `COc1ccc2c3c1O[C@H]1C(=O)CC[C@H]4[C@@H](C2)N(C)CC[C@]314`, in test [4], the max response is 13%.
As for `C=CCN=C=S`, the Potency entry in test [1] and in test [6] was “inactive” each time. The max response is -13.2% in test [4] and -7.74% in [5].
As to `CN1C2CCC1CC(OC(c1ccccc1)c1ccc(Cl)cc1)C2` (configuration not stated), the Potency in [4] was 17.8 µM (active).
In the case of `ClC1=C(Cl)[C@]2(Cl)[C@@H]3[C@H]4C[C@H]([C@@H]5O[C@H]45)[C@@H]3[C@@]1(Cl)C2(Cl)Cl`, the max response in [4] was 19.8%.
The same measure, in the same setting: in the case of `CN(C)[C@@H]1C(=O)C(C(N)=O)=C(O)[C@@]2(O)C(=O)C3=C(O)c4c(O)ccc(Cl)c4[C@@](C)(O)[C@H]3C[C@@H]12` it was 3.58%.
With `ClC1C(Cl)C(Cl)C(Cl)C(Cl)C1Cl` (configuration not stated), the Potency result in [1] and in test [6] was “inactive” throughout. Besides, the max response is 4.65% in test [4] and -11% [middle of 4 runs] in test [5].
With `CCOP(=O)(OCC)O/C(=C/Cl)c1ccc(Cl)cc1Cl`, the Potency result in test [1] and in test [6] was “inactive” each time. The max response in [5] is -28.5% and -27.3%.
In the case of `[2H]C([2H])([2H])[C@H](N)Cc1ccccc1`, the max response in test [4] is 14.3%.
Still for that read-out and setting: in the case of `CC[N+](C)(CC)CCOC(=O)C(O)(c1ccccc1)c1ccccc1` it was 11.5%; in that of `CN1CCCC(=C(c2cccs2)c2cccs2)C1`, -3.64%; in that of `C[C@]12CC[C@H](O)C[C@H]1CC[C@@H]1[C@@H]2CC[C@]2(C)[C@@H](c3ccc(=O)oc3)C[C@H]3O[C@]132`, 10.6%.
For `CCCCC[C@@H](O)C1C(=O)OC(C)[C@H](O)/C=C/C=C/C=C/C=C/C=C(\C)C(O)C(O)C(O)C[C@H](O)C[C@H](O)C[C@H](O)C[C@H](O)C[C@@H]1O` (some centres not stated), the max response in test [4] is 0.532% and 10.2%.
Turning to `C[C@@H]([C@H](O)c1ccccc1)N(C)C`, in test [4], the max response was 8.71%.
Still for that read-out and setting: with `CCC1C(C)=NN=C(c2ccc(OC)c(OC)c2)c2cc(OC)c(OC)cc21` (configuration not stated) the figure was 2.95%; with `O=C1CCCCC1CN1CCCCC1` (configuration not stated), -0.825%; with `CC(Cc1ccccc1)NC=O` (configuration not stated), -3.98%.
As to `C[N+]1(C)CCCCC1COC(=O)C(O)(c1ccccc1)c1ccccc1` (configuration not stated), the max response in test [4] is -10.4%.
As for `Oc1cccc[c]1[Hg][Cl]`, in test [4], the Potency is 1.78 µM (active).
Regarding `c1cc2c(c(NC3=NCCN3)c1)CCCC2`, the max response in test [4] is -7.43%.
On to `O=C/C=C/c1ccccc1`, for which the Potency result in test [2] and in [6] was “inactive” in each case. Besides, the max response was 12.8% and -6.35% in test [3]; 4.39% in test [4]; -23.6% in [5].
For `Cc1cccc(C(C)c2cnc[nH]2)c1C` (configuration not stated), in test [4], the max response is 17.3%.
Same read-out and setting: with `CCCC(C)C1(CC)C(=O)NC(=O)NC1=O` (configuration not stated) the figure was -3.05%.
In the case of `CC(C)CC(NP(=O)(O)O[C@@H]1O[C@@H](C)[C@H](O)[C@@H](O)[C@H]1O)C(=O)NC(Cc1c[nH]c2ccccc12)C(=O)O` (some centres not stated), the outcome in test [10] was inactive.
As for `COc1ccc2c3c1O[C@H]1[C@@H](O)C=C[C@H]4[C@@H](C2)NCC[C@@]341`, the max response in test [4] is -9%.
The same measure, in the same setting: with `CCCCNCC(O)c1ccc(O)cc1` (configuration not stated) the figure was 15.5%.
For the compound `O=C(NCNC(=O)NC1C(=O)NC(=O)N1CO)NC1C(=O)NC(=O)N1CO` (configuration not stated), the Potency entry in test [1] and in test [6] was “inactive” throughout. Besides, the figures for the max response in test [4] and in test [5] were 20.5% and -3.93%, respectively.
Take `CC12NC(Cc3ccccc31)c1ccccc12` (configuration not stated): the Potency result in test [8] was “inactive”. Further, the outcome in test [9] and in [10] was inactive.
`Cc1ccccc1-n1c(C)nc2ccccc2c1=O`: in [4], the max response was 5.64% and -12.4%.

These data come from PubChem BioAssay (NCATS).
